# Shown are actives, neighbours in structure and some others; about 2.3% of the full set was active somewhere.
# GLS inhibitor: glutaminase GLS (human) inhibition | GLS enzymatic activity, qHTS titration | Potency, µM (top dose mostly 45.5 µM), for the others: top-dose activity change, negative = inhibition, most hits filed as inhibitors | 410,000 tested, 0.21% active | AID 624170; note: % is set by controls: 0 for no effect and ±100 for the full control effect
#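 Enzyme dispensed in phosphate buffer (45 mM, pH 8.2, 0.02% Tween-20), compounds pinned in, then 1 mM L-glutamine solution and the glutamate oxidase–HRP–Amplex Red mix added; fluorescence read immediately and again after 30 min at room temperature.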
# ALOX12 inh: blocks human arachidonate 12S-lipoxygenase; AID 1671190; P18054; 580,000 tested, 1.1% active; purified 12hLO, xylenol orange hydroperoxide absorbance; Potency, µM (highest dose often 108 µM), inactives show at the highest dose activity change, negative = inhibition, hits mostly inhibitors; note: % is set by controls: 0 for no effect and ±100 for the full control effect
#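 Purified human 12hLO at 150 nM in 25 mM Hepes, 0.01% Triton X-100, pH 7.0, preincubated 15 min at room temperature with compound. Reaction started with 40 uM arachidonic acid, 30 min at room temperature. Hydroperoxide measured by Fe-xylenol orange, 573/405 nm absorbance ratio.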
# GLP1R inv ag: acts as inverse agonist at human GLP-1 receptor. P43220. AID 624417. HEK293 GLP-1R CRE-luciferase, luminescence, 24 h; GLP-1R form is constitutively active. 410,000 tested, 1.6% active. Potency, µM (series often up to 38.3 µM), without a hit: top-dose activity change, negative = inhibition, actives largely listed as inhibitors; note: % is set by controls: 0 for no effect and ±100 for the full control effect; nearly all actives have a fitted effect of over 55% in size
# Target sequence (P43220 whole entry, looked up): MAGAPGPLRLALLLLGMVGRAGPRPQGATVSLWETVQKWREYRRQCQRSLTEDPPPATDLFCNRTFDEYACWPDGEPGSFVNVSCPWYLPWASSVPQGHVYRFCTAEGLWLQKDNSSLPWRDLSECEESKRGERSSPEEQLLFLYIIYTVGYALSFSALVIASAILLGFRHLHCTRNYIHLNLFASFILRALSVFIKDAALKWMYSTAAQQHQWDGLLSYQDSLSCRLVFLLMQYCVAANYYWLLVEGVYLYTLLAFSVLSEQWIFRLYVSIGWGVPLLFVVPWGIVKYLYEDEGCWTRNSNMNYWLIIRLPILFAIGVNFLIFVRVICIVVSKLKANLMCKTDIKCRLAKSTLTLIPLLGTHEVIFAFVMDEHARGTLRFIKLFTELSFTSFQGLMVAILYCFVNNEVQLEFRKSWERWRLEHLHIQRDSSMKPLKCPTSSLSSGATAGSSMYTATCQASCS
#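 Readout was luciferase luminescence, measured 12 min after detection reagent at room temperature. Beforehand, GLP-1R reporter HEK293 cells had sat 12 h, then received compounds for 24 hr at 37 deg C.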
# GLP-1R agonist: agonists of human GLP-1 receptor. Potency, µM (highest dose often 45.6 µM), without a hit: at the highest dose activation, actives largely listed as activators. HEK293 GLP-1R CRE-luciferase, luminescence, 4-6 h; cells express a hypersensitive GLP-1R form. 380,000 tested, 0.007% active; note: % of control where 0% means no effect
# PTHR1 agonist: activates the human parathyroid hormone receptor PTHR1. Q03431. HEK293 GP2 PTHR1 cells, GloSensor cAMP luminescence, 1 h. Potency, µM (doses to about 115 µM), inactives show top-dose activation, actives largely listed as activators. 410,000 tested, 0.075% active. AID 743266; note: nearly all actives have a fitted effect of over 55% in size
#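 HEK-293-derived GP2 cells expressing PTHR1 and a GloSensor cAMP reporter, 3,000/well, plated overnight, given luciferin plus IBMX (each 0.5 mM as added) for 1 h at 37 °C, then compound for 1 h at 37 °C. Luminescence was read after 15 min at room temperature.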
# Glioma ERSR ind: inducers of ER stress response in human glioma cells. U87-MG GRP78 promoter luciferase reporter, 16 h. Potency, µM, for the others: top-dose activation, most hits filed as activators. 420,000 tested, 0.02% active; note: series mostly up to about 76 µM; % of control where 0% means no effect; nearly all actives have a fitted effect of over 35% in size
#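 Stably transfected U87-MG human glioma cells carrying a GRP78-based luminescent sensor were seeded at 1000 cells/well, pin-dosed with compounds and incubated 16 h. Luciferase reagent was then added, and end-point luminescence was read after 10 min at room temperature.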
# Starred values were filed as active, the others as inactive; i = inactive; ? = inconclusive; · = no result given; [ ] = dose if it differs, or a comment. Calls come from the whole dose curve; as a rule, active = well fitted curve in the direction sought with a large enough effect; inconclusive = small, poorly fitted or top-dose-only effect, or another doubt; inactive = no such curve, though single readings can be large; an effect the other way counts as inactive or inconclusive. Potency is the fitted concentration of half-maximal effect.
SMILES,GLS inhibitor,ALOX12 inh,GLP1R inv ag,GLP-1R agonist,PTHR1 agonist,Glioma ERSR ind
O=C(CN1C(=O)NC2(CCCC2)C1=O)Nc1cccc2cccnc12,·,5.8%,·,·,·,·
Clc1ccc(-c2cc(CN3CCOCC3)no2)cc1,-0.5%,8.5%,-14.0%,13.2%,-21.1%,-5.9%
O=C(NCc1ccccc1Cl)c1ccc(CS(=O)(=O)c2ccc(Br)cc2)o1,-1.6%,?,10µM*,·,-96.1%,-2.8%
Cc1cccc(NC(=O)N2CCN(C3=Nc4ccccc4Oc4ccccc43)CC2)c1C,·,-25.3%,·,·,·,·
COc1ccccc1N(C)S(=O)(=O)c1ccc(Cl)c(C(=O)NNC(=O)c2ccccc2O)c1,22.5%,2.5%,11.2µM*,-3.0%,-2.6%,1.0%
COc1cc(/C=C(\C#N)c2[nH]nc(N)c2C#N)cc(OC)c1O,10µM*,0.0%,42.3%,11.9%,i,-0.1%
CCOc1ccccc1NC(=O)C1(S(=O)(=O)c2ccc(Cl)cc2)CC1,-18.6%,-21.6%,7.08µM*,26.9%,-14.6%,-4.2%
COc1ccc2[nH]cc(CCNc3cc(-c4ccccc4Cl)ncn3)c2c1,·,15.8µM*,·,·,·,-3.3%
CCc1noc(C)c1C(=O)OC(C)C(=O)c1c[nH]c2ccccc12 (configuration not stated),·,-9.8%,·,·,·,·
O=C(NC(=S)N1CCOCC1)c1cn(-c2ccccc2)nc1-c1ccccc1,13.5%,?,?,-0.4%,-28.3%,-3.4%
CCN(CC)CCn1c(=N)n(CC(=O)c2ccc(Br)s2)c2ccccc21,-22.3%,?,2.82µM*,19.7%,i,-4.5%
O=C(NC(c1ccc(F)cc1)c1ccc2ccccc2n1)C1CCN(CCOc2ccc(Cl)cc2)CC1 (configuration not stated),8.9%,?,6.31µM*,-6.4%,-13.7%,-5.8%
COc1ccc(Nc2cc3c(cn2)cc(-c2cccc(C(F)(F)F)c2)n3C)cc1,·,44.7µM*,·,·,·,·
S=C1SCN(Cc2ccco2)CN1Cc1ccco1,-4.4%,97.4%,5.62µM*,0.4%,-9.8%,-5.4%
COc1ccc(N2CCN(C(=O)c3c(C)oc4ncnc(N5CCCCC5)c34)CC2)cc1,12.4%,?,11.2µM*,·,?,-2.8%
Cc1ccc(Sc2csc(-c3ccccc3)n2)cc1,·,33.6%,·,·,·,·
CCCCn1nc(C(=O)NCc2ccc(Cl)cc2)c2ccccc2c1=O,·,-6.5%,·,·,·,·
CNCC(O)CN(c1ccccc1)c1ccccc1 (configuration not stated),17.9%,-5.0%,6.31µM*,1.0%,12.5%,-3.5%
Cc1[nH]c(I)c(C)c1C=O,·,14.1µM*,·,·,·,·
CC(C)(C)OC(=O)N1CCC(Cc2cc(-c3cccc(Br)c3)no2)(C(=O)O)CC1,-9.6%,-4.2%,-8.5%,-1.1%,0.5%,-2.1%
CC(C)(C)c1ccc(C(=O)Nc2ccc(Cl)cc2)cc1,0.1%,7.7%,18.2%,-0.5%,i,7.3%
CCOc1ccc(-c2cc(C(=O)NCCOC)[nH]n2)c(C)c1,3.6%,?,3.0%,6.8%,-8.3%,2.3%
COc1ccc(C2C=C(c3ccc(Cl)cc3)Nc3nc(-c4ccc(Cl)cc4)nn32)cc1 (configuration not stated),-4.6%,5.62µM*,?,·,i,-2.8%
COc1ccc(C(=O)/C(=C\c2cccc(Cl)c2)c2nc3ccccc3o2)cc1,·,-1.2%,·,·,·,·
O=C(Nc1ccc2nc(N3CCN(C4CCCCC4)CC3)cc(C(=O)O)c2c1)c1ccc(Cl)cc1,·,12.6µM*,·,·,·,·
SMILES,GLS inhibitor,ALOX12 inh,GLP1R inv ag,GLP-1R agonist,PTHR1 agonist,Glioma ERSR ind
CC[C@@]1(C(=O)OC)N[C@H](CN(C)C(=O)c2ccccc2)[C@@H]2C(=O)N(C)C(=O)[C@@H]21,3.5%,-6.0%,6.8%,-2.1%,i,-2.8%
Cc1noc(C)c1COC(=O)CCN1c2ccccc2Sc2ccccc21,29.2%,0.0%,4.47µM*,16.2%,i,-5.2%
C=CCN1C(c2cccc(C(F)(F)F)c2)=CS/C1=C(\C#N)c1nnc(N2CCOCC2)n1-c1ccccc1,-0.7%,-6.5%,?,-3.6%,i,-6.7%
CC(C)(C)c1ccccc1NC(=S)NC1CCCCC1,-8.7%,39.8µM*,?,7.3%,-1.9%,-1.6%
CCOC(=O)c1cccc(OCc2ccc(C#N)cc2)c1,·,-2.4%,·,·,·,·
Cc1cccc(N/N=C(/c2ccccc2)c2ccc(F)cc2)c1C,·,5.01µM*,·,·,·,·
CC(C)c1ccc(/C=C/C(=O)NC(=S)NN2CCOCC2)cc1,16.8%,?,42.1%,-1.0%,i,9.1%
CCCCOc1ccc(NC(=O)COc2ccccc2C)c2cccnc12,·,7.9%,·,·,·,·
COc1cccc(C(=O)NC2CC3CCCC(C2)N3CC(=O)Nc2ccccc2)c1 (configuration not stated),6.31µM*,?,?,-1.2%,-7.7%[57.5 µM],-5.5%
CC(C)c1nnc(NC(=O)C2CCN(C(=O)C(C)(C)C)CC2)s1,·,·,·,·,·,-2.0%
CN1CCN(c2ccc(NC(=S)NC(=O)c3cccc4ccccc34)cc2)CC1,18.1%,28.2µM*,10.0%,8.1%,-16.2%,-0.7%
Cc1nc2[nH]c(=S)[nH]c(=O)c2nc1C,14.5%,?,-15.7%,-13.3%,i,-2.1%
O=C(CN(CCc1ccccc1)S(=O)(=O)c1ccc(Br)cc1)NCc1ccc(Cl)cc1,0.9%,4.47µM*,1.2%,·,-21.9%,-3.1%
COc1cc(OC)cc(C(=O)Nc2nc(CC(=O)NCc3ccc(F)cc3)cs2)c1,4.0%,?,7.08µM*,1.0%,-19.2%,-2.3%
Cc1oc2c(c1C(=O)NC1CCCC1)CN(Cc1ccc(F)cc1)CC2,·,12.6µM*,·,·,·,·
COc1ccc(Nc2ccccc2N)cc1,10µM*,?,?,0.1%,-33.5%,4.5%
Cc1cccc(OC[C@H]2C[C@@H](NCc3cccc4c3OCO4)[C@H](O)[C@@H]2O)n1,·,20µM*,·,·,·,·

# Screening results (PubChem BioAssay)
